# The sample as a whole holds a higher share of the strongest signals than the screen did.
# Assays:
# Assay in all cases: glycan array binding signal (z-score within array); higher = stronger binding
# Conditions in all cases: glycan notation: IUPAC condensed, linker removed
# [1] = target: Fuc(a1-2)Gal(b1-3)GalNAc(b1-3)Gal
# Procedure, shortened: (§1)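 Glycan array data were curated from 3228 arrays in the Consortium for Functional Glycomics database and kept only where the protein sequence was available. Glycan names were converted to IUPAC-condensed notation, and columns mapping to the same glycan were averaged. The binding signal is a within-array Z-score, averaged across arrays of the same protein sequence at different concentrations or buffers and across linkers. Negative Z-scores can be read as non-binding.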
# [2] = target: Fuc(a1-2)Gal(b1-3)GlcNAc6S
# Procedure, shortened: as §1
# [3] = target: Fuc(a1-2)Gal3S(b1-4)GlcNAc
# Procedure, shortened: as §1
# [4] = target: Fuc(a1-2)[Gal(a1-3)]Gal(b1-3)GalNAc(b1-3)Gal(a1-4)Gal(b1-4)Glc
# Procedure, shortened: as §1
# [5] = target: Fuc(a1-2)[Gal(a1-3)]Gal(b1-3)GlcNAc(b1-6)GalNAc
# Procedure, shortened: as §1
# [6] = target: Fuc(a1-2)[Gal(a1-3)]Gal(b1-4)GlcNAc(b1-2)Man(a1-3)[Fuc(a1-2)[Gal(a1-3)]Gal(b1-4)GlcNAc(b1-2)Man(a1-6)]Man(b1-4)GlcNAc(b1-4)GlcNAc
# Procedure, shortened: as §1
# [7] = target: Fuc(a1-2)[Gal(a1-3)]Gal(b1-4)GlcNAc(b1-3)GalNAc
# Procedure, shortened: as §1
# [8] = target: Fuc(a1-2)[Gal(a1-3)]Gal(b1-4)GlcNAc(b1-3)[Fuc(a1-2)[Gal(a1-3)]Gal(b1-4)GlcNAc(b1-6)]GalNAc
# Procedure, shortened: as §1
# [9] = target: Fuc(a1-2)[Gal(a1-3)]Gal(b1-4)GlcNAc(b1-6)GalNAc
# Procedure, shortened: as §1
# [10] = target: Fuc(a1-2)[Gal(a1-3)]Gal(b1-4)[Fuc(a1-3)]Glc
# Procedure, shortened: as §1
# [11] = target: Fuc(a1-3)[Gal(b1-4)]GlcNAc
# Procedure, shortened: as §1
# [12] = target: Fuc(a1-3)[Gal(b1-4)]GlcNAc(b1-2)Man
# Procedure, shortened: as §1
# [13] = target: Fuc(a1-3)[Gal(b1-4)]GlcNAc(b1-6)[Gal(b1-3)GlcNAc(b1-3)]Gal(b1-4)Glc
# Procedure, shortened: as §1
# Fuc(a1-4)GlcNAc = target: Fuc(a1-4)GlcNAc
# Procedure, shortened: as §1
# [14] = target: Gal(b1-3)GalNAc(b1-3)Gal(a1-4)Gal(b1-4)Glc
# Procedure, shortened: as §1
# [15] = target: Gal(b1-3)GlcNAc(b1-3)GalNAc
# Procedure, shortened: as §1
# [16] = target: Gal(b1-3)[GlcNAc(b1-6)]GalNAc
# Procedure, shortened: as §1
# [17] = target: Gal(b1-3)[Neu5Ac(b2-6)]GalNAc
# Procedure, shortened: as §1
# [18] = target: Gal(b1-4)GlcNAc(b1-3)Gal(b1-4)GlcNAc(b1-2)[Gal(b1-4)GlcNAc(b1-3)Gal(b1-4)GlcNAc(b1-6)]Man(a1-6)[Gal(b1-4)GlcNAc(b1-3)Gal(b1-4)GlcNAc(b1-2)Man(a1-3)]Man(b1-4)GlcNAc(b1-4)GlcNAc
# Procedure, shortened: as §1
# [19] = target: Gal(b1-4)GlcNAc(b1-3)GalNAc
# Procedure, shortened: as §1
# [20] = target: Gal(b1-4)GlcNAc(b1-3)[Gal(b1-4)GlcNAc(b1-6)]Gal(b1-4)GlcNAc
# Procedure, shortened: as §1
# [21] = target: Gal(b1-4)GlcNAc(b1-3)[GlcNAc(b1-6)]Gal(b1-4)GlcNAc
# Procedure, shortened: as §1
# [22] = target: Gal(b1-4)GlcNAc(b1-6)[Gal(b1-4)GlcNAc(b1-3)]GalNAc
# Procedure, shortened: as §1
# Gal(b1-6)Gal = target: Gal(b1-6)Gal
# Procedure, shortened: as §1
# [23] = target: Gal3S(b1-4)[Fuc(a1-3)]GlcNAc6S
# Procedure, shortened: as §1
# Gal3S4S(b1-4)GlcNAc = target: Gal3S4S(b1-4)GlcNAc
# Procedure, shortened: as §1
# Gal3S6S(b1-4)GlcNAc6S = target: Gal3S6S(b1-4)GlcNAc6S
# Procedure, shortened: as §1
# Gal6S(b1-4)Glc6S = target: Gal6S(b1-4)Glc6S
# Procedure, shortened: as §1
# GlcA(b1-3)GlcNAc = target: GlcA(b1-3)GlcNAc
# Procedure, shortened: as §1
# [24] = target: GlcNAc(a1-3)Gal(b1-4)GlcNAc
# Procedure, shortened: as §1
# [25] = target: GlcNAc(a1-4)Gal(b1-4)GalNAc
# Procedure, shortened: as §1
# [26] = target: GlcNAc(b1-2)[GlcNAc(b1-4)]Man(a1-3)[GlcNAc(b1-4)][GlcNAc(b1-2)[GlcNAc(b1-6)]Man(a1-6)]Man(b1-4)GlcNAc(b1-4)[Fuc(a1-6)]GlcNAc
# Procedure, shortened: as §1
# [27] = target: GlcNAc(b1-3)Gal(b1-4)GlcNAc
# Procedure, shortened: as §1
# [28] = target: GlcNAc(b1-3)Gal(b1-4)GlcNAc(b1-3)Gal(b1-4)GlcNAc(b1-3)Gal(b1-4)GlcNAc(b1-3)Gal(b1-4)GlcNAc(b1-2)[GlcNAc(b1-3)Gal(b1-4)GlcNAc(b1-3)Gal(b1-4)GlcNAc(b1-3)Gal(b1-4)GlcNAc(b1-3)Gal(b1-4)GlcNAc(b1-6)]Man(a1-6)[GlcNAc(b1-3)Gal(b1-4)GlcNAc(b1-3)Gal(b1-4)GlcNAc(b1-3)Gal(b1-4)GlcNAc(b1-3)Gal(b1-4)GlcNAc(b1-2)Man(a1-3)]Man(b1-4)GlcNAc(b1-4)[Fuc(a1-6)]GlcNAc
# Procedure, shortened: as §1
# GlcNAc(b1-3)Man = target: GlcNAc(b1-3)Man
# Procedure, shortened: as §1
# GlcNAc(b1-4)GlcNAc = target: GlcNAc(b1-4)GlcNAc
# Procedure, shortened: as §1
# GlcNAc(b1-6)GalNAc = target: GlcNAc(b1-6)GalNAc
# Procedure, shortened: as §1
# [29] = target: Man(a1-2)Man(a1-2)Man(a1-3)Man
# Procedure, shortened: as §1
# [30] = target: Neu5Ac(a2-3)Gal(b1-3)GalNAc(b1-4)[Neu5Ac(a2-3)]Gal(b1-4)Glc
# Procedure, shortened: as §1
# Neu5Ac(a2-3)Gal(b1-4)Glc = target: Neu5Ac(a2-3)Gal(b1-4)Glc
# Procedure, shortened: as §1
# [31] = target: Neu5Ac(a2-3)Gal(b1-4)GlcNAc(b1-3)Gal(b1-4)GlcNAc(b1-3)[Neu5Ac(a2-3)Gal(b1-4)GlcNAc(b1-3)Gal(b1-4)GlcNAc(b1-6)]GalNAc
# Procedure, shortened: as §1
# [32] = target: Neu5Ac(a2-3)[Neu5Ac(a2-6)]GalNAc
# Procedure, shortened: as §1
# Neu5Ac(a2-6)Gal = target: Neu5Ac(a2-6)Gal
# Procedure, shortened: as §1
# [33] = target: Neu5Ac(a2-6)Gal(b1-4)GlcNAc(b1-2)Man(a1-3)[Neu5Ac(a2-6)Gal(b1-4)GlcNAc(b1-2)Man(a1-6)]Man(b1-4)GlcNAc(b1-4)GlcNAc
# Procedure, shortened: as §1
# [34] = target: Neu5Ac(a2-6)Gal(b1-4)GlcNAc(b1-3)Gal(b1-4)GlcNAc(b1-3)[Neu5Ac(a2-6)Gal(b1-4)GlcNAc(b1-3)Gal(b1-4)GlcNAc(b1-6)]GalNAc
# Procedure, shortened: as §1
# [35] = target: Neu5Ac(a2-6)Gal(b1-4)GlcNAc(b1-6)[Gal(b1-3)GlcNAc(b1-3)]Gal(b1-4)Glc
# Procedure, shortened: as §1
# [36] = target: Neu5Ac(a2-6)Gal(b1-4)GlcNAc6S
# Procedure, shortened: as §1
# Neu5Ac(a2-8)Neu5Ac = target: Neu5Ac(a2-8)Neu5Ac
# Procedure, shortened: as §1
# [37] = target: Neu5Ac(a2-8)Neu5Ac(a2-3)Gal(b1-3)GalNAc(b1-4)[Neu5Ac(a2-3)]Gal(b1-4)Glc
# Procedure, shortened: as §1
# Neu5Gc(a2-3)Gal(b1-4)Glc = target: Neu5Gc(a2-3)Gal(b1-4)Glc
# Procedure, shortened: as §1
# [38] = target: Neu5Gc(a2-3)Gal(b1-4)GlcNAc
# Procedure, shortened: as §1
# [39] = target: Neu5Gc(a2-6)Gal(b1-4)GlcNAc
# Procedure, shortened: as §1
binder,measurement,setting,value
PNGase F (Flavobacterium meningosepticum) (protein) GIPAPADNTVNIKTFDKVKNAFGDGLSQSAEGTFTFPADVTAVKTIKMFIKNECPNKTCDEWDRYANVYVKNKTTGEWYEIGRFITPYWVGTEKLPRGLEIDVTDFKSLLSGNTELKIYTETWLAKGREYSVDFDIVYGTPDYKYSAVVPVVQYNKSSIDGVPYGKAHTLALKKNIQLPTNTEKAYLRTTISGWGHAKPYDAGSRGCAEWCFRTHTIAINNSNTFQHQLGALGCSANPINNQSPGNWTPDRAGWCPGMAVPTRIDVLNNSLIGSTFSYEYKFQNWTNNGTNGDAFYAISSFVIAKSNTPISAPVVTNLDPHHHHHH,glycan array binding signal (z-score),[1],1.61
same,glycan array binding signal (z-score),[2],-0.123
same,glycan array binding signal (z-score),[3],-0.157
same,glycan array binding signal (z-score),[4],0.033
same,glycan array binding signal (z-score),[5],-0.032
same,glycan array binding signal (z-score),[6],-0.273
same,glycan array binding signal (z-score),[7],-0.226
same,glycan array binding signal (z-score),[8],1.46
same,glycan array binding signal (z-score),[9],0.476
same,glycan array binding signal (z-score),[10],-0.16
same,glycan array binding signal (z-score),[11],0.02
same,glycan array binding signal (z-score),[12],0.163
same,glycan array binding signal (z-score),[13],-0.308
same,glycan array binding signal (z-score),Fuc(a1-4)GlcNAc,2.72
same,glycan array binding signal (z-score),[14],0.036
same,glycan array binding signal (z-score),[15],-0.268
same,glycan array binding signal (z-score),[16],-0.166
same,glycan array binding signal (z-score),[17],-0.337
same,glycan array binding signal (z-score),[18],1.63
same,glycan array binding signal (z-score),[19],-0.281
same,glycan array binding signal (z-score),[20],-0.219
same,glycan array binding signal (z-score),[21],1.78
same,glycan array binding signal (z-score),[22],-0.289
same,glycan array binding signal (z-score),Gal(b1-6)Gal,0.208
same,glycan array binding signal (z-score),[23],0.165
same,glycan array binding signal (z-score),Gal3S4S(b1-4)GlcNAc,-0.092
same,glycan array binding signal (z-score),Gal3S6S(b1-4)GlcNAc6S,-0.035
same,glycan array binding signal (z-score),Gal6S(b1-4)Glc6S,-0.41
same,glycan array binding signal (z-score),GlcA(b1-3)GlcNAc,-0.118
same,glycan array binding signal (z-score),[24],-0.344
same,glycan array binding signal (z-score),[25],1.26
same,glycan array binding signal (z-score),[26],-0.395
same,glycan array binding signal (z-score),[27],-0.264
same,glycan array binding signal (z-score),[28],-0.3
same,glycan array binding signal (z-score),GlcNAc(b1-3)Man,3.03
same,glycan array binding signal (z-score),GlcNAc(b1-4)GlcNAc,10.4
same,glycan array binding signal (z-score),GlcNAc(b1-6)GalNAc,-0.018
same,glycan array binding signal (z-score),[29],1.49
same,glycan array binding signal (z-score),[30],-0.289
same,glycan array binding signal (z-score),Neu5Ac(a2-3)Gal(b1-4)Glc,2.16
same,glycan array binding signal (z-score),[31],-0.043
same,glycan array binding signal (z-score),[32],0.36
same,glycan array binding signal (z-score),Neu5Ac(a2-6)Gal,-0.129
same,glycan array binding signal (z-score),[33],-0.391
same,glycan array binding signal (z-score),[34],-0.278
same,glycan array binding signal (z-score),[35],-0.207
same,glycan array binding signal (z-score),[36],-0.286
same,glycan array binding signal (z-score),Neu5Ac(a2-8)Neu5Ac,-0.021
same,glycan array binding signal (z-score),[37],-0.328
same,glycan array binding signal (z-score),Neu5Gc(a2-3)Gal(b1-4)Glc,0.187
same,glycan array binding signal (z-score),[38],2.36
same,glycan array binding signal (z-score),[39],-0.046

# Source: the supplement of paper PMC8728848
